Assay outcomes as filed in PubChem.
Sampled rows, rich in hits. Any-hit rate of the full collection: about 8.7%.
12-LOX inh – Primary qHTS assay for inhibitors of human arachidonate 12S-lipoxygenase (ALOX12): Round 2; purified 12hLO, xylenol orange hydroperoxide absorbance; 580,000 compounds, 1.1% hits; Polyunsaturated fatty acid lipoxygenase ALOX12 (Homo sapiens), P18054; Potency, µM (doses to about 108 µM), for inactives: at the top dose activity change, negative = inhibition, most hits filed as inhibitors; further: on the % scale 0 is the no-effect control and ±100 the full control effect
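Purified human 12hLO at 150 nM in 25 mM Hepes, 0.01% Triton X-100, pH 7.0, preincubated 15 min at room temperature with compound. Reaction started with 40 uM arachidonic acid, 30 min at room temperature. Hydroperoxide measured by Fe-xylenol orange, 573/405 nm absorbance ratio.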
JMJD2A Tudor – qHTS Assay for Inhibitors of JMJD2A-Tudor Domain; Lysine-specific demethylase 4A (Homo sapiens), O75164; AlphaScreen JMJD2A-Tudor / H3K4me3 peptide binding; Potency, µM (series often up to 114 µM), inactives show at the highest dose activity change, negative = inhibition, hits mostly inhibitors; 390,000 compounds, 4.4% hits; AID 504339, 2011; further: on the % scale 0 is the no-effect control and ±100 the full control effect; nearly all actives have a fitted effect of over 50% in size
BAZ2B inh – qHTS Assay for Inhibitors of BAZ2B | AlphaScreen BAZ2B-H3K14Ac peptide displacement | Potency, µM (titrated, usually from 114 µM), for inactives: at the highest dose activity change, negative = inhibition, most hits filed as inhibitors | 360,000 compounds, 4.4% hits; further: on the % scale 0 is the no-effect control and ±100 the full control effect; nearly all actives have a fitted effect of over 60% in size
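Complex of BAZ2B and biotin-H3K14Ac (50 nM apiece) forms over 30 min at RT, then faces library compounds up to 110 uM for another 30 min; AlphaScreen beads added, 20 min dark incubation, luminescence read.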
Sfp PPTase inh – qHTS Assay for Inhibitors of Bacillus subtilis Sfp phosphopantetheinyl transferase (PPTase); Biochemical Sfp PPTase activity, qHTS; Potency, µM, inactives show largest response in the series, negative = inhibition, actives largely listed as inhibitors; 310,000 compounds, 3.5% hits; AID 1490, 2009;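 further: the enzyme is Sfp with the accession as filed and its product quenches rhodamine fluorescence; 0% = enzyme reaction without inhibitor and -100% = no enzyme wells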
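Fluorescence-quenching assay: 15 nM Sfp-PPTase preincubated 15 min at room temperature with compound, then 5 uM rhodamine-CoA and 12.5 uM BHQ-2-labelled YbbR peptide added. Fluorescence (ex 525/em 598 nm) read at start and after 30 min; difference gives rate.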
HP1b chromo inh – HTS for Inhibitors of HP1-beta Chromodomain Interactions with Methylated Histone Tails; AlphaScreen HP1-beta / biotin-H3K9me3 peptide binding; Potency, µM (highest dose often 114 µM), for the others: at the highest dose activity change, negative = inhibition, most hits filed as inhibitors; 390,000 compounds, 0.56% hits; further: nearly all actives have a fitted effect of over 70% in size
Target sequence (P83916 whole entry, looked up): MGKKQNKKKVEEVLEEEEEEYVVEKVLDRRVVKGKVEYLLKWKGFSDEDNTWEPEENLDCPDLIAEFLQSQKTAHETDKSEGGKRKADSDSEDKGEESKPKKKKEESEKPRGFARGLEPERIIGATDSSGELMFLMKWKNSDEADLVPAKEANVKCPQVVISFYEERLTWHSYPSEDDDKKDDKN
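Compound inhibition of the preformed complex between 50 nM HP1-beta and 50 nM biotinylated H3K9me3 peptide was read by AlphaScreen. Buffer was PBS pH 7.4 with 0.01% Tween-20. Incubations ran 30 min at room temperature, with 10 ug/mL donor/acceptor beads.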
G9a inh – qHTS Assay for Inhibitors of Histone Lysine Methyltransferase G9a. Histone-lysine N-methyltransferase EHMT2 (Homo sapiens), Q96KQ7. G9a H3K9 monomethylation, AlphaScreen, 2 h. Potency, µM (highest dose often 102 µM), for the others: at the top dose activity, negative = inhibition, hits mostly inhibitors. 350,000 compounds, 8.8% hits; further: on the % scale 0 is the no-effect control and ±100 the full control effect; nearly all actives have a fitted effect of over 75% in size
Target sequence (Q96KQ7 913-1193 limits assumed): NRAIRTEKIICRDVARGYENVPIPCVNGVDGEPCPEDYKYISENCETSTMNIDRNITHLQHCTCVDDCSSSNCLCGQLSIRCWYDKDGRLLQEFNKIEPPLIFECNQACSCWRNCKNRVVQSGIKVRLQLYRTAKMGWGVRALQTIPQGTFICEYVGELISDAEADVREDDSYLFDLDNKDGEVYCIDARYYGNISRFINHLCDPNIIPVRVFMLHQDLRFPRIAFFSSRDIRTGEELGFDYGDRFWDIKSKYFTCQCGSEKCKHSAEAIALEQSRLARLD
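G9a (20 nM) preincubated 15 min RT with compounds, then 500 nM biotinylated H3K9 peptide and 20 uM SAM added; 2 h RT reaction. Monomethyl-H3K9 product detected by AlphaScreen with anti-H3K9me1 antibody, streptavidin donor and anti-rabbit IgG acceptor beads.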
An asterisk follows results filed as active; ? = inconclusive; · = not tested or not shown; ! = a repeat was not active; [ ] = remark or other dose. The call rests on the fitted dose curve; in most records, active means well fitted curve in the direction sought with a large enough effect; inconclusive means small, poorly fitted or top-dose-only effect, or another doubt; inactive means no such curve, though single readings can be large; an effect the other way counts as inactive or inconclusive. Potency means the concentration at half of the fitted maximal effect.

SMILES	12-LOX inh	JMJD2A Tudor	BAZ2B inh	Sfp PPTase inh	HP1b chromo inh	G9a inh
Cc1cc(=O)[nH]c(N/N=C/c2ccc(Cl)c([N+](=O)[O-])c2)n1	-1%	-17%	-8%	-7%	48%	·
CN(Cc1ccccc1)C(=O)C1CCN(S(=O)(=O)c2cccc3nsnc23)CC1	-3%	14µM*	-21%	14%	1%	0%[59 µM]
O=C1/C(=C\c2ccc3c(c2)OCO3)CCC/C1=C/c1ccc2c(c1)OCO2	318%	?	25µM*	-27%	-22%	14µM*
N=c1c(S(=O)(=O)c2ccc(Cl)cc2)cc2c(=O)n3ccccc3nc2n1CCc1ccccc1	374%	·	-1%	25µM*	·	41%
O=C(Nc1nc(-c2ccccc2)cs1)c1ccco1	0%	-16%	10%	16%	26%	?
COc1ccc(C(C)(C)C)cc1NC(=S)NCCN1CCOCC1	?	-18%	-13%	18µM*	-13%	45µM*
Cc1ccc(-c2nsc(SCC(=O)NCc3ccc4c(c3)OCO4)n2)cc1	-5%	-1%	7%	-6%	34%	23%
C/C(=N\NC(=S)NCCc1ccccc1)c1cccc(Br)c1	45µM*	-22%	40µM*	-3%	-14%	-37%
CCc1noc(-c2ccn3c(CNC(=O)c4ccc(F)cc4)nnc3c2)n1	11%	·	·	·	·	·
COc1ccc(CCNC(=O)Nc2ccccc2[N+](=O)[O-])cc1	-16%	-32%	-15%	19%	-16%	50µM*
COc1ccc(CC(=O)NCc2ccc3c(c2)cc(C)n3C)cc1	2%	-13%	-23%	18%	25%	-30%
Cc1ccc2[nH]c(-c3cccc(N)c3)cc2c1	0%	?	50µM*	18%	?	50µM*
CCCCS/C(=C(/C#N)C(N)=O)c1cc2c([nH]1)CCCC2	?	45µM*	40µM*	?	?	20µM*
Cc1ccc(-c2nc(S(=O)(=O)c3ccccc3)c(N3CCN(c4ccccc4)CC3)o2)cc1	-14%	-22%	-3%	·	17%	-4%[59 µM]
Cc1ccc(-c2nc(Cn3nnc(-c4cccc(F)c4)n3)cs2)cc1	4%	·	·	·	·	·
Cc1ccc(C)c(N2CCN(c3ccc(N4C(=O)COCC4=O)cc3[N+](=O)[O-])CC2)c1	-30%	-23%	-25%	0%	16%	-6%
CC1CN(C(=O)C(C)N2CCN(c3ccccc3Cl)CC2)CC(C)O1 (stereo not drawn)	8%	7%[57.1 µM]	11%	22%	37%	5%
COc1cc(OC)c2ccc(=O)oc2c1C(CC(=O)N1CCCC1)c1ccc(N(C)C)cc1 (stereo not drawn)	2%	?	-30%	10%	-4%	?
Cc1ccc(CNc2oc(COc3ccccc3Cl)nc2C#N)cc1	12%	-33%	-38%	10%	2%	?
CC1(C)CC(=O)C(C=NCCN2CCN(C(=S)NC3CCCCC3)CC2)=C(O)C1	2%	-12%	11%	79µM*	22%	26%[59 µM]
CCCc1cc(=O)n2nc(N(C)CC(=O)Nc3cccc(Cl)c3C)sc2n1	-9%	·	·	·	·	·
Cc1cc(C)c(NC(=O)/C(=C/c2ccco2)c2ccccc2)c(C)c1	?	-33%	-36%	35µM*	-3%	45µM*
C=CCNc1nnc(SC2CC(=O)N(c3ccc(OC)cc3)C2=O)s1 (stereo not drawn)	-2%	45µM*	-7%	?	-34%	8.9µM*
N#Cc1c(NC(=O)CSc2nc(N)cc(=O)[nH]2)sc2c1CCCCCC2	6%	-13%	2%	22%	-2%	45µM*
Cc1cccc(CSCc2ccc(C(=O)O)o2)c1	6%	-27%	18%	-4%	?	48%[0.501 µM]
OC[C@@H]1O[C@H](CNCc2ccc(F)cc2)[C@H](N2CCOCC2)[C@@H]1O	28µM*	·	·	·	·	·
